Values joined by “and” are separate entries in the source; they are usually repeats but may differ in a detail not shown here. Equal values may be shown once. Records with an inconclusive call do not appear. A structure can be active in one record and inactive in another. Active and inactive are the calls of the source. Unless noted, the call rests on the fitted dose curve.

Assay [1] in a line: Nuclear factor erythroid 2-related factor 2/antioxidant responsive element (Nrf2/ARE) small molecule agonists: luciferase reporter gene qHTS assay in human keratinocytes (AID 1919969). Further: nearly all actives have a fitted effect of over 35% in size. Further: potency means the concentration at half of the fitted maximal effect.
Assay [2] concerns the target Gonadotropin-releasing hormone receptor (Homo sapiens) (UniProt P30968). Put plainly: Human gonadotropin-releasing hormone receptor (GnRHR) small molecule agonists, calcium flux assay in GnRHR-HEK293 cells (AID 1920063). Further: nearly all actives have a fitted effect of over 35% in size. The method, boiled down:
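Compounds dissolved in DMSO are pin-transferred onto dye-loaded GnRHR-HEK293 cells, which were seeded 18 h before at 37 C/5% CO2. Calcium signal is read as fluorescence intensity at 1 s intervals for 3 min.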

For assay [3], the target named is KiSS-1 receptor (Homo sapiens) (UniProt Q969F8). Kind of assay: Human kisspeptin (KISS1R) small molecule agonists, calcium flux assay in KISS1R-HEK293 cells (AID 1920064; active means well fitted activation curve with a large enough effect in the repeat runs). The method, boiled down: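 Cell line: HEK293, stable human KISS1R. Dye loading 1 h at 37 C after 18 h culture. Read: kinetic fluorescence, 480/540 nm, 3 min at 1 s intervals.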
(In general: Calcium assays in cells follow changes in intracellular calcium, usually with a dye or a luminescent sensor.)

A short description of assay [4]: G protein-coupled receptor (GPCR) small molecule agonists, calcium flux assay: HEK293 wild type cell line counter screen (AID 1920065). The method, boiled down: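 Tox21 10K compounds, 15 concentrations each in triplicate, pin-transferred in DMSO onto dye-loaded cells; kinetic read at 480/540 nm for 3 min, 1 s intervals.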
Assay [5] in a line: p53 small molecule agonists, cell-based qHTS assay with rat liver microsomes: qHTS cell viability counter screen (AID 1963580). Further: nearly all actives have a fitted effect of over 45% in size. The method, boiled down: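 Cytotoxicity counter screen: intracellular ATP measured by CellTiter-Glo luminescence in the same wells as the beta-lactamase reporter read, on HCT-116 p53RE-bla cells exposed 16 h at 37 C to compounds with rat liver microsomes and NADPH, each 0.5 mg/mL final.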
On the technique in general: In qHTS, concentration-response curves come from the screen itself.

Assay [6] in a line: p53 small molecule agonists, cell-based qHTS assay: qHTS cell viability counter screen (AID 1963581). Further: nearly all actives have a fitted effect of over 45% in size. The procedure, abridged: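 ATP content measured by luminescence in HCT-116 p53RE-bla cells treated 16 h at 37 C, same wells as the reporter screen.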
Assay [7] deals with Muscarinic acetylcholine receptor M1 (Homo sapiens) (UniProt P11229). Put plainly: Cholinergic receptor muscarinic 1 (CHRM1) small molecule antagonists, cell-based qHTS assay (AID 1963588). Further: nearly all actives have a fitted effect of over 40% in size. Further: potency means the concentration at half of the fitted maximal effect. The procedure, abridged:
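Compounds were tested at 15 concentrations in three independent runs. Dye-loaded CHRM1-CHO cells were exposed 5 min at room temperature before stimulation by acetylcholine added at 50nM. Intracellular calcium was read kinetically on FDSS for 3 min.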

Assay [8] can be described thus: cAMP Responsive Elements (CRE) small molecule agonists, cell-based qHTS assay (AID 1963590). The method, boiled down: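 HEK 293T cells stably bearing CRE-bla were plated at 2,000 cells per well and rested 18 h. Compounds, positive controls or DMSO were added for 3 h at 37 C. LiveBLAzer B/G substrate was then loaded for 2 h at room temperature.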
Assay [9] can be described thus: cAMP Responsive Elements (CRE) small molecule antagonists, cell-based qHTS assay (AID 1963591; active means well fitted inhibition curve with a large enough effect in the signal ratio in the repeat runs, not every such curve was filed as active; the % refers to the signal ratio). The procedure, abridged:
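First, CRE-bla HEK293T cells settled 18 h at 37 C. Next, compound and 0.25 uM final NKH477 were applied for 3 h. Last, LiveBLAzer B/G substrate was loaded for 2 h at room temperature.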

Assay [10] concerns the target Beta-2 adrenergic receptor (Homo sapiens) (UniProt P07550). Put plainly: Adrenergic beta2 receptor (ADRB2) small molecule antagonists, cell-based qHTS assay (AID 1963592). Further: series mostly up to about 92 µM; nearly all actives have a fitted effect of over 50% in size. The procedure, abridged: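 Assay format: CHO-ADRB2 cells, 18-20hr seeding at 37C/5% CO2, then compound plus 1nM isoproterenol agonist mix for 0.5hr RT. Homogeneous time-resolved fluorescence cAMP detection after 1hr, expressed as 665/615 nm ratio.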

For assay [11] the target is unchanged. Kind of assay: Adrenergic beta2 receptor (ADRB2) small molecule agonists, cell-based qHTS assay (AID 1963593).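 Further: CHO cells stably overexpressing human ADRB2.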 The method, boiled down:
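CHO cells stably over-expressing ADRB2 were plated overnight at 37C, then dosed with compounds plus a stimulation mix containing 100uM IBMX and 25uM Ro-20-1724 for 0.5hr at room temperature. cAMP was measured by HTRF competition, 1hr.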

Assay [12] addresses D(2) dopamine receptor (Homo sapiens) (UniProt P14416). Kind of assay: Dopamine D2 receptor (DRD2) small molecule agonists, cell-based qHTS assay (AID 1963594). Further: nearly all actives have a fitted effect of over 35% in size. The method, boiled down:
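HEK293 cells stably expressing human DRD2, pre-treated with PDE inhibitor Ro20-1724 (0.1 mM final) and compound 10 min at room temperature, then stimulated with NKH477 (200nM […]) for 30 min. cAMP read by HTRF (665/620 nm).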

For assay [13] the target is unchanged. Kind of assay: Dopamine D2 receptor (DRD2) small molecule antagonists, cell-based qHTS assay (AID 1963595; active means well fitted inhibition curve with a large enough effect in the signal ratio in the repeat runs, with a control signal flat; the % refers to the signal ratio). The method, boiled down:
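HEK293 cells stably expressing DRD2, preincubated with 0.1 mM Ro20-1724 and compounds 10 min, were stimulated with 200 nM NKH477 plus 12 nM quinpirole for 30 min at room temperature; cAMP measured by HTRF (665/620 nm).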

The nature of assay [14]: p53 small molecule agonists, cell-based qHTS assay with rat liver microsomes (AID 1963578). The method, boiled down:
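Agonist mode in p53RE-bla reporter cells, with compounds co-incubated 16 h at 37 C alongside 0.5 mg/mL rat liver microsomes and 0.5 mg/mL NADPH (final), followed by a 2 h LiveBLAzer detection step.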

Assay [15] can be described thus: p53 small molecule agonists, cell-based qHTS assay with human liver microsomes: qHTS cell viability counter screen (AID 1963579). Further: nearly all actives have a fitted effect of over 45% in size. Further: potency means the concentration at half of the fitted maximal effect. The method, boiled down: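 Metabolically activated exposure: compounds, human liver microsomes and NADPH (0.5 mg/mL final apiece) were added to p53RE-bla cells seeded 5 h earlier, left 16 h at 37 C, and then assessed for viability by CellTiter-Glo luminescence.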

A short description of assay [16]: p53 small molecule agonists, cell-based qHTS assay (AID 1963582; active means well fitted activation curve with a large enough effect in the signal ratio in the repeat runs, not every such curve was filed as active; the % refers to the signal ratio). The method, boiled down:
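16 h compound exposure (37 C) of p53 response element–bla cells, preceded by 5 h recovery at 37 C/5% CO2; read-out via LiveBLAzer B/G FRET substrate, 2 h RT, fluorescence intensity.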

In assay [17] the target is 5-hydroxytryptamine receptor 2A (Homo sapiens) (UniProt P28223). Put plainly: 5-hydroxytryptamine receptor 2A (HTR2A) small molecule antagonists, cell-based qHTS assay (AID 1963586). Further: nearly all actives have a fitted effect of over 45% in size. The procedure, abridged: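 CHO cells stably expressing human HTR2A were plated for 18 h at 37 C, then loaded with calcium dye for 1 h. Compounds were preincubated 5 min at room temperature before DOI (4 nM solution) was added. Kinetic fluorescence was read for 3 min.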

Assay [18] shares this target. Put plainly: 5-hydroxytryptamine receptor 2A (HTR2A) small molecule agonists, cell-based qHTS assay (AID 1963587). Further: nearly all actives have a fitted effect of over 30% in size. The method, boiled down: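 CHO cells stably expressing human HTR2A, plated 18 h, loaded with calcium dye 1 h at 37 C. Agonist mode: compounds added and intracellular calcium fluorescence recorded kinetically for 2 min at 1 sec intervals.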
Assay [19] concerns the target Muscarinic acetylcholine receptor M1 (Homo sapiens) (UniProt P11229). Put plainly: Cholinergic receptor muscarinic 1 (CHRM1) small molecule agonists, cell-based qHTS assay (AID 1963589). Further: nearly all actives have a fitted effect of over 35% in size. The method, boiled down:
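Homogeneous fluorescence calcium flux, agonist mode. Human M1-expressing CHO cells; compound dosed at 15 concentrations, three independent runs; signal sampled every 1 sec.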

A short description of assay [20]: p53 small molecule agonists, cell-based qHTS assay with human liver microsomes (AID 1963577).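 Further: p53 response element beta-lactamase reporter cells with liver microsomes plus NADPH.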 The method, boiled down:
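In this qHTS, p53 response-element beta-lactamase cells receive test compound together with a microsome/NADPH activating system (0.5 mg/mL final each) and are incubated 16 h at 37 C before LiveBLAzer fluorescence detection.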

5-hydroxytryptamine receptor 2A (Homo sapiens), sequence (P28223 whole entry, looked up): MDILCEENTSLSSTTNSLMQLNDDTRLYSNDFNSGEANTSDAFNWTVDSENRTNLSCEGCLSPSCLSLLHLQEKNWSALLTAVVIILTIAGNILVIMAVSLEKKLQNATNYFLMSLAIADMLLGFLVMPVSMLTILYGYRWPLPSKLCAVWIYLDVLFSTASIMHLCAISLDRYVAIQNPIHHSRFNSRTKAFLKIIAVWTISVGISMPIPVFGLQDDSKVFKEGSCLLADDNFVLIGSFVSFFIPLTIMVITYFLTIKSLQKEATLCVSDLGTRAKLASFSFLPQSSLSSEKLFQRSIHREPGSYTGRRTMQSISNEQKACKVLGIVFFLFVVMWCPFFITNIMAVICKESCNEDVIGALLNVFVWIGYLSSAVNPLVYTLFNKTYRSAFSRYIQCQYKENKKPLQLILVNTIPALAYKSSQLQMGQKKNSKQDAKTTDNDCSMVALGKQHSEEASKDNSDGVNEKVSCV
KiSS-1 receptor (Homo sapiens), sequence (Q969F8 whole entry, looked up): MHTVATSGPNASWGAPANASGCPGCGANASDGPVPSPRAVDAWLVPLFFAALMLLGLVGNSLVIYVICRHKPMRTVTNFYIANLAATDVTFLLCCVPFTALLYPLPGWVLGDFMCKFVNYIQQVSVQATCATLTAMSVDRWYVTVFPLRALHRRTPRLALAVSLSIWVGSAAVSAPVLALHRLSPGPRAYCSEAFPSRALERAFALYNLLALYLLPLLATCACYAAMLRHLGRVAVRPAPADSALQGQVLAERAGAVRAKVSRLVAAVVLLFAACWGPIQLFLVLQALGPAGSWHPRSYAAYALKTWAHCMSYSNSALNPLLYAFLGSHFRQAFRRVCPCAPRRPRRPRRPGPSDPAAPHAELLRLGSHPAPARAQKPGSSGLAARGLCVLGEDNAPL
Gonadotropin-releasing hormone receptor (Homo sapiens), sequence (P30968 whole entry, looked up): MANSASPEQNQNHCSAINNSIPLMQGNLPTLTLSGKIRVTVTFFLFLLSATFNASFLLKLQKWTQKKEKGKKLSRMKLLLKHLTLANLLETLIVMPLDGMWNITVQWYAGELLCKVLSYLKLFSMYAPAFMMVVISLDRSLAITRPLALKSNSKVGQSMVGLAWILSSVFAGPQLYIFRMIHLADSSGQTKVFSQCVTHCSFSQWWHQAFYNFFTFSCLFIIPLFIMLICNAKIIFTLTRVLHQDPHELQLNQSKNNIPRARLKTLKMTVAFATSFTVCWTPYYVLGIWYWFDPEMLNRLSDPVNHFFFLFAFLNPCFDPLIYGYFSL
Muscarinic acetylcholine receptor M1 (Homo sapiens), sequence (P11229 whole entry, looked up): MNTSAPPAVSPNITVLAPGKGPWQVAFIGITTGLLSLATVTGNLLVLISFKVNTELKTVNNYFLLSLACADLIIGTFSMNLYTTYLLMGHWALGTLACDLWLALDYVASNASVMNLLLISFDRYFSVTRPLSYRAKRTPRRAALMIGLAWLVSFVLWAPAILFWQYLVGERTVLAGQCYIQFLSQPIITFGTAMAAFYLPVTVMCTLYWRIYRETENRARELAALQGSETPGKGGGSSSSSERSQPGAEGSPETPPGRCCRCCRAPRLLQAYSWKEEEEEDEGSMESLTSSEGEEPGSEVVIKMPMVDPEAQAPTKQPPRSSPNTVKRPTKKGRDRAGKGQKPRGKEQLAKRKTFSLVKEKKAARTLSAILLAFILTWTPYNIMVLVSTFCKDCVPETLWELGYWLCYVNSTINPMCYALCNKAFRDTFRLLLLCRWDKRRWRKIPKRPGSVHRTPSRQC
D(2) dopamine receptor (Homo sapiens), sequence (P14416 whole entry, looked up): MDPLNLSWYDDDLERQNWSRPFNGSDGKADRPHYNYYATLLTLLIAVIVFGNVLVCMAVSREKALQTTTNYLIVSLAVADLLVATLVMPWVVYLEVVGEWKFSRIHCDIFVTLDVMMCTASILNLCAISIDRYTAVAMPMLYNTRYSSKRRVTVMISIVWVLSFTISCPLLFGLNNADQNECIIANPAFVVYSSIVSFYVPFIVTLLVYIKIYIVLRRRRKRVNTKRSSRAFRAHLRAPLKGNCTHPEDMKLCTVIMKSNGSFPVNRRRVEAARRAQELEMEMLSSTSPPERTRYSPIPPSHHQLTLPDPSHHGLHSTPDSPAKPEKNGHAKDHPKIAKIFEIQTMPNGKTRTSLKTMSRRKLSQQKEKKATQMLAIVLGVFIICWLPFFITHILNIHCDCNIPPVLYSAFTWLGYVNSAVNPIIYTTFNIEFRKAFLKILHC
Beta-2 adrenergic receptor (Homo sapiens), sequence (P07550 whole entry, looked up): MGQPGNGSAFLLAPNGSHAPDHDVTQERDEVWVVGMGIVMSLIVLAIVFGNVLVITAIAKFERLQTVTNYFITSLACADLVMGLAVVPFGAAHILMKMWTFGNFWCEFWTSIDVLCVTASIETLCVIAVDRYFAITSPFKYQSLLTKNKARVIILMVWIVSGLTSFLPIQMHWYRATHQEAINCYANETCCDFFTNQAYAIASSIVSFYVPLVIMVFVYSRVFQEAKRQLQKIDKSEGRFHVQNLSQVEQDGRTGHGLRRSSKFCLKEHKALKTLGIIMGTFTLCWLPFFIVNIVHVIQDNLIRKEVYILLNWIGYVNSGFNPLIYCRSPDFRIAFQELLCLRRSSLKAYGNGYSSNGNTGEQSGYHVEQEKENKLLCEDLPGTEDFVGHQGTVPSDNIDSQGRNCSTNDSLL

With `O=c1nc(O)n(Cl)c(=O)n1Cl`, the Potency result in assay [1], in [2], in [3], in assay [4], in assay [5] and in [6] was “inactive” throughout. The Potency result in assay [7], in assay [8], in [9], in assay [10], in assay [11] and in [12] was “inactive” in each case. Also, the Potency entry in assay [13] was “inactive”.
In the case of `CCC(=O)C(CC(C)N(C)C)(c1ccccc1)c1ccccc1` (stereo not drawn), the Potency entry in assay [1], in assay [2], in [4], in [14], in [15] and in assay [5] was “inactive” in each case. Further, the Potency entry in assay [6], in assay [16], in assay [17], in assay [18], in [19] and in assay [10] was “inactive” each time. The Potency entry in [12] and in [13] was “inactive” in each case. In [7], the Potency result is “inactive and 10.1 µM (active)”.
For the molecule `CCc1cccc(CC)c1N(COC)C(=O)CCl`, in assay [1], the Potency was 47 µM (active) and 54.5 µM (active). The Potency entry in assay [2], in assay [3], in assay [4], in assay [15], in [5] and in assay [6] was “inactive” each time. The Potency result in assay [17], in assay [18], in assay [7], in assay [19], in assay [12] and in [13] was “inactive” throughout.
With `CCN(CC)C(=S)S`, the Potency result in assay [1], in assay [2], in assay [3], in assay [4], in assay [5] and in assay [6] was “inactive” in each case. Further, the Potency result in assay [17], in [18], in assay [7], in assay [19], in assay [8] and in assay [9] was “inactive” in each case. For the same molecule, the Potency result in assay [10], in [11], in [12] and in assay [13] was “inactive” throughout. The Potency in assay [15] was 29.1 µM (active) and inactive.
For `CCOP(=O)(CN(CCO)CCO)OCC`, the Potency result in assay [1], in assay [2], in assay [3], in assay [4], in assay [14] and in [5] was “inactive” each time. The Potency result in assay [6], in [16], in [17], in assay [18], in assay [7] and in assay [19] was “inactive” each time. The Potency result in assay [8], in [10], in assay [12] and in assay [13] was “inactive” each time.
For the molecule `CC(C)NC(C)C`, the Potency entry in [1], in assay [2], in [4], in assay [20], in assay [14] and in assay [15] was “inactive” throughout. For the same molecule, the Potency result in assay [5], in [6], in assay [16], in [17], in assay [18] and in assay [7] was “inactive” in each case. Also, the Potency result in assay [19], in assay [8], in [9], in assay [10], in assay [11] and in [12] was “inactive” in each case. In addition, the Potency result in assay [13] was “inactive”.

Source of the values: PubChem BioAssay (Tox21).
